Assay outcomes (PubChem)
LYPLA1 inh – blocks human lysophospholipase 1, a PME1 counter-screen | O75608 | recombinant LYPLA1, FP-Rh probe fluorescence polarization | inhibition, % at 5.9 µM | 320,000 tested, 0.16% active | AID 2174;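 active = inhibition above the mean of all tested compounds plus 3 SD, set per campaign, cut at about 14% in these data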;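 note: inhibitors block serine hydrolase probe labeling of LYPLA1 so polarization falls; 0% = enzyme with DMSO and 100% = wells lacking LYPLA1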
Target sequence (O75608 whole entry, looked up): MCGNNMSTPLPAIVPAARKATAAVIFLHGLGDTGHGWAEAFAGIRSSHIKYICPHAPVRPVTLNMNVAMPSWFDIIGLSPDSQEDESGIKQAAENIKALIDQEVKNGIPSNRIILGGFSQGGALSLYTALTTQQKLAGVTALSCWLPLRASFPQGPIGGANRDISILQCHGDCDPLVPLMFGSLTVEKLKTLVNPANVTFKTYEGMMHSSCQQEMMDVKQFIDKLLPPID
GSTO1 counter – counter-screen for RBBP9 inhibitors: inhibitors of human GSTO1; P78417; recombinant GSTO1, activity-based probe fluorescence polarization; inhibition, % at 5.96 µM; 300,000 tested, 1.1% active; AID 1974;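 active = inhibition above the campaign mean inhibition plus 3 SD, cut at about 35% in these data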;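 note: 0% = GSTO1-1 with DMSO and 100% = wells lacking GSTO1-1 enzyme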
Target sequence (P78417 whole entry, looked up): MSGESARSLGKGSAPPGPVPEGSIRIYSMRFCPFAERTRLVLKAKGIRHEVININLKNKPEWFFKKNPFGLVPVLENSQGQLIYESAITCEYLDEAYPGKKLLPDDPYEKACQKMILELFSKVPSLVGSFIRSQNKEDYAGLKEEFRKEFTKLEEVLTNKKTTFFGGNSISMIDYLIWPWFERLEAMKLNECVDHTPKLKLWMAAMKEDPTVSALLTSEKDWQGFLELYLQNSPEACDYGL
PAD4 inh – PAD4 (human) enzyme inhibition | Q9UM07 | recombinant PAD4, RCA probe fluorescence polarization | inhibition, % at 6.36 µM | 330,000 tested, 0.41% active | AID 485272;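 active = percent inhibition above a cutoff equal to the mean of all tested compounds plus 3 SD, cut at about 15% in these data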;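 note: 0% = PAD4 with RCA probe and DMSO and 100% = probe without PAD4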
LYPLA2 counter – counter-screen for PME1 inhibitors: inhibitors of human LYPLA2; O95372; recombinant LYPLA2, FP-Rh probe fluorescence polarization; inhibition, % at 5.9 µM; 320,000 tested, 0.38% active;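 active = inhibition above the screen-wide mean plus 3 SD, limit set per campaign, cut at about 26% in these data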;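 note: 0% = LYPLA2 with DMSO and 100% = wells lacking LYPLA2 enzyme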
EBNA-1 inhibitor – blocks EBNA-1 binding to DNA; inhibition, % at 14.8 µM; 300,000 tested, 0.34% active; EBNA-1 DNA binding, fluorescence polarization; in the data active = inhibition above about 28%
ZTA DNA inh – blocks Epstein-Barr virus ZTA, an EBNA-1 counter-screen; AID 2234; 320,000 tested, 0.15% active; inhibition, % at 11 µM; ZTA-DNA binding, fluorescence polarization; P03206; in the data active = inhibition above about 33%
PAD4 FP conf – confirmation of human PAD4 inhibitors | shares compounds with PAD4 inh | recombinant PAD4, RCA probe fluorescence polarization | inhibition, % at 6.36 µM | 1,200 tested, 28% active | AID 488796;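 active = mean inhibition across replicates above the hit cutoff set by the earlier primary screen, cut at about 15% in these data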;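 note: inhibitors block active-site labeling by the probe so polarization falls; 0% = PAD4 with probe and DMSO and 100% = probe without PAD4 enzyme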
* hit, by the source's call; x = no result shown. An excerpt weighted towards active compounds, which were near 1.7% of everything screened.

SMILES	LYPLA1 inh	GSTO1 counter	PAD4 inh	LYPLA2 counter	EBNA-1 inhibitor	ZTA DNA inh	PAD4 FP conf
Cc1ccccc1C1CC(=O)Oc2cc(O)ccc21 (stereo not drawn)	x	x	82*	x	x	x	78*
CC(C(Sc1ccccc1N)c1ccccc1)[N+](=O)[O-] (stereo not drawn)	3	-2	18*	3	-5	4	15*
CCOc1ccc(NC(=O)CSc2nnc(-c3cc(C)[nH]n3)n2N)cc1	0	3	1	-5	6	2	x
Cc1ccc(S(=O)(=O)N2C[C@@H]3CCCC[C@@H]3[C@@H](C)[C@H]2c2cn(Cc3ccccc3)c3ncccc23)cc1	x	x	2	x	x	x	x
COc1ccc(-c2cc(=O)n(CCC#N)[nH]2)cc1	2	36*	70*	0	-4	10	2
Cn1cccc1/C=C1\SC(=S)N(NC(=O)c2ccccc2Cl)C1=O	-1	0	18*	-1	3	13	2
O=C(NC(=S)NC1CCN(Cc2ccccc2)CC1)c1ccc(F)cc1	-4	-7	33*	-2	-10	-6	37*
O=C(N/N=C1\C/C(=N\NC(=O)c2ccncc2)c2ccccc21)c1ccncc1	-5	56*	44*	1	-13	-19	-15
CC1(C)CC(=O)C(C=Nc2ccc(N)cc2)=C(O)C1	-2	5	40*	5	-1	-3	5
CC(=O)Oc1ccccc1-n1c(C)nc(=O)c(-c2ccccc2)c1C	0	-8	0	5	11	1	x
CC(C)c1nnc(NC(=O)c2nc(S(=O)(=O)Cc3ccc(F)cc3)ncc2Cl)s1	-2	1	-4	-1	-7	2	x
CN(C(=S)NC(=O)C12CC3CC(CC(C3)C1)C2)c1ccc(O)cc1	x	x	24*	x	x	x	1
Cc1noc(C)c1COc1ccc(C(=O)OCC(=O)Nc2ccc(S(N)(=O)=O)cc2)cc1	-5	x	-9	1	x	9	x
O=C(NC1CCCC1)C1CCC(CNS(=O)(=O)c2cccs2)CC1 (stereo not drawn)	-2	-1	3	3	-3	9	x
Clc1cccc(-c2ccc(C=Nc3ccc(N4CCOCC4)cc3)o2)c1	5	8	19*	10	17	7	5
CC(OC(=O)c1cccc([N+](=O)[O-])c1)C(=O)N1CCc2ccccc21 (stereo not drawn)	-2	x	4	11	x	6	x
COC(=O)c1[nH]c2cc(OC)ccc2c1NC(=O)c1c(F)cccc1F	1	-7	-2	3	-1	4	x
O=C(CN1C(=O)C(=O)N(C2CCCC2)C1=O)NCCc1ccc(Cl)cc1Cl	2	x	0	0	x	-6	x
Cc1cc(NC(=O)CCC(=O)N(c2ccccc2)C(C(=O)NC2CCCC2)c2ccccc2F)no1 (stereo not drawn)	-3	-3	19*	-3	4	9	2
O=C(CCC(=O)N1CCN(c2ccccn2)CC1)c1cccs1	x	x	0	x	x	x	x
O=C(O)c1cccc(-n2c(/C=C/c3ccccc3)nc3ccccc3c2=O)c1	-2	-3	1	2	3	-20	x
Cc1ccc(NC(=O)c2ccc(=O)[nH]n2)cc1S(=O)(=O)Nc1ccc(SC(F)F)cc1	x	x	22*	x	x	x	5
Cc1ncc([N+](=O)[O-])n1CC(=O)NC1CCCC1	2	9	5	4	7	9	x
O=C(OCn1ncc(Br)c(Br)c1=O)c1ccccc1Cl	-4	37*	34*	-6	0	-1	32*
COCCn1c(=NC(=O)c2ccc(S(=O)(=O)N3CCc4ccccc4C3)cc2)sc2cc(S(N)(=O)=O)ccc21	-34	-19	-4	-70	-5	-22	x
SMILES	LYPLA1 inh	GSTO1 counter	PAD4 inh	LYPLA2 counter	EBNA-1 inhibitor	ZTA DNA inh	PAD4 FP conf
CC(NC(=O)COC(=O)c1ccccc1O)C1CC2CCC1C2 (stereo not drawn)	x	x	2	x	x	x	x
Cc1no[n+]([O-])c1COc1cccc(/C=N/Nc2nncn2N)c1	-4	18	32*	-6	3	2	5
CS(=O)(=O)Nc1ccc(C2=NN(C(=O)CCCC(=O)O)C(c3cccs3)C2)cc1 (stereo not drawn)	0	-4	0	-5	3	-6	x
Cc1ccc(S(=O)(=O)c2nc(-c3cccs3)oc2N2CCC(C(N)=O)CC2)cc1	x	x	2	x	x	x	x
COc1ccc(-c2cn(Cc3ccc([N+](=O)[O-])cc3)nn2)cc1	3	3	0	5	8	-4	x
O=[N+]([O-])c1cccnc1Sc1ccc(Cl)cc1	5	-4	-9	7	-3	-11	x
O=C(Cn1ccc2ccccc2c1=O)NCCC(=O)Nc1cccc(Cl)c1	-1	3	1	1	-2	17	x
Cc1c(C(=O)N2CCCCC2)c(S(=O)(=O)N2CCN(c3ccc(Cl)cc3)CC2)c(C)n1C	-2	0	68*	1	-6	-5	3
CCN1C=C(Cc2ccccc2C)C2=C(C1)C(c1ccccc1C)C(C#N)=C(N)O2 (stereo not drawn)	-2	-8	17*	-9	5	2	7
Cc1[nH][nH]c(=O)c1C(c1ccc(-c2ccc(F)cc2)o1)c1c(C)[nH][nH]c1=O	2	52*	48*	-8	-15	3	-20
COc1ccc(C2Nc3cccc4cccc(c34)N2)cc1Br	-10	32	-5	2	-13	-2	x
Cc1ccccc1NC1=C(Cl)C(=O)OC1OC(=O)c1ccccc1C (stereo not drawn)	-4	1	44*	-7	8	0	-2
CC(C)(C)C1CCC2(CC1)CC(=O)c1ccccc1O2 (stereo not drawn)	-4	-2	-8	-10	-6	-9	x
CCOC(=O)c1cc(C)n(CCc2ccccc2)c1C	1	6	6	0	2	3	x
CCc1cc(SC#N)cc(CC)c1NC(=O)CCl	3	71*	16*	2	-10	-3	-4
S=C(NCc1ccco1)Nc1cccc(Cl)c1	-6	4	163*	5	3	12	0
CCCN(CC(=O)Nc1ccccc1C)CC(=O)Nc1ccc(Br)cc1F	-8	27	5	-8	1	-1	x
Cc1cccc(N2CCN(S(=O)(=O)c3c(C)nc4scc(C)n4c3=O)CC2)c1C	-4	-1	-7	-10	-2	17	x
Oc1ccc(Cl)cc1CNCC1CCCCC1	-2	4	-5	-1	-3	3	x
